From PubChem BioAssay AID1159580 (chemical genetic matrix, 2015)
Hit rate of the full screen: of about 5,500 compounds, about 2,000 (36%) were called active. Roughly 18% stayed inconclusive and do not appear here. Cut-off read from the data, not from the text of the source: active = normalized growth mostly below about 0.91 (no sharp cut-off); inconclusive = no clear call, values can overlap the other calls; inactive = mostly above about 0.92. The list shows a part of the results.

Assay: chemical genetic growth profiling, strain panel (AID 1159580);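 note: tested at 20 µM; growth read once vehicle control cultures reached saturation at 30 °C; 1 = growth at the plate median or of vehicle wells; lower values mean less growth of the strain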
Conditions: S. cerevisiae deletion strains, growth OD

Measured: normalized growth

COc1cc2oc3cc(OC)c(OC)c(CC=C(C)C)c3c(=O)c2c(O)c1CC=C(C)C
inactive: locus YHR030C, strain SLT2, active compounds read low 0.981 | locus YHR079C, strain IRE1, active compounds read low 0.988 | locus YJL095W, strain BCK1, active compounds read low 0.971 | locus YJR066W, strain TOR1, active compounds read low 0.934 | locus YLR113W, strain HOG1, active compounds read low 0.958 | locus YNL183C, strain NPR1, active compounds read low 0.919 | locus YOR231W, strain MKK1, active compounds read low 0.981 | locus YPL256C, strain CLN2, active compounds read low 0.992
